This passage reports Potency results from PubChem BioAssay (Tox21).

Results filed as inconclusive are left out. Where a call stands in place of a potency, no number is given. Calls of active or inactive are those of the source. Calls follow the shape of the full dose curve.

The assay deals with D(2) dopamine receptor (Homo sapiens) (UniProt P14416). The assay can be described thus: Dopamine D2 receptor (DRD2) small molecule agonists, cell-based qHTS assay (AID 1963594). Also: nearly all actives have a fitted effect of over 35% in size. The conditions noted are these: HEK293-DRD2 cAMP HTRF, agonist mode, 30 min; series mostly up to 92.4 µM. The source says: National Center for Advancing Translational Sciences [NCATS]
Sequence of D(2) dopamine receptor (Homo sapiens) (P14416 whole entry, looked up): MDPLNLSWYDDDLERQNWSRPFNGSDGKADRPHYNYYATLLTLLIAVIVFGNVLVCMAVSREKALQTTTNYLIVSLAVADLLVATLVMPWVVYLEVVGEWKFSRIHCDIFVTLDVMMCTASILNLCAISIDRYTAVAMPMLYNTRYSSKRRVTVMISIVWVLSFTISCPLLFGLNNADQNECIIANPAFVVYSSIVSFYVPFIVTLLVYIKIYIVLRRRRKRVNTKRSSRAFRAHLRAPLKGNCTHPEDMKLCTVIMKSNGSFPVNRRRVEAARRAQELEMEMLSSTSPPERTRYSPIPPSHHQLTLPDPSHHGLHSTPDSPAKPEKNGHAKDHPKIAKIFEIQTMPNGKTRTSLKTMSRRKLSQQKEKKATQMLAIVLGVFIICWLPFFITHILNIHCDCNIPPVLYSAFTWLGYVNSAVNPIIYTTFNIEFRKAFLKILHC
Division of Preclinical Innovation [DPI]
U.S. Environmental Protection Agency [EPA]
National Institutes of Environmental Health Sciences [NIEHS]
National Toxicology Program [NTP]
U.S. Food and Drug Administration [FDA]
DRD2 is the D2 subtype of the dopamine receptor, which is coupled to Gi subtype of G protein-coupled receptor. This G protein-coupled receptor inhibits adenylyl cyclase activity. The DRD2-HEK293 cell line stably expressing D2 dopamine receptor can be used for screening agonists and antagonists of interactions between D2 and its ligands. The Hek293-DRD2 cAMP assay is based on HTRF technology. It measures changes of cAMP accumulation in response to Gi coupled GPCR activation or inhibition.
Tox21 Assay Protocol Summary:
DRD2-Hek293 cells were dispensed at 600 cells/3uL/well in 1536-well white plates using a Multidrop Dispenser. After the assay plates were incubated at a 37 C/5% CO2 incubator for 24 h, 1 uL of Ro20-1724 at final concentration of 0.1 mM was transferred to the assay plate by a Flying Reagent Dispenser. Following Ro20-1724 addition, 23 nL of compound dissolved in DMSO, positive controls or DMSO only was added to the assay plates via Wako pintool station. The assay plates were incubated at room temperature for 10 min. Next, 1 uL of NKH477 at 200nM was added into the plates. After the assay plates were incubated at room temperature for an additional 30 min, 2.5 ul/well of cAMP-d2 and 2.5 ul/well of anti-cAMP-cryptate were added respectively into the assay plates using a Flying Reagent Dispenser. The plates were incubated at room temperature for 1 h. The fluorescence intensity in the plates was measured at 340 nm excitation and 665 & 620 nm emission by an Envision plate reader.
Background: In qHTS, concentration-response curves come from the screen itself.
For `Oc1ccc(-c2ccccc2)cc1`, the Potency result was “inactive”.
With `c1ccc(OP(Oc2ccccc2)Oc2ccccc2)cc1`, the Potency result is “inactive”.
`C1CCC(NC2CCCCC2)CC1`: the Potency entry is “inactive”.
Regarding `C=Cc1cccc(CCl)c1`, the Potency entry was “inactive”.
The entry for `c1ccc(N2CCNCC2)cc1` is “inactive”; for `ClCCOCOCCCl` it is “inactive”; for `COC(=O)[C@@H](N)CCCN/C(N)=N/[N+](=O)[O-]` it is “inactive”.
The entry for `CCCCCCCCCCCC#N` is “inactive”; for `CCCN(CCC)N=O` it is “inactive”; for `CC(C)NC(=O)N1CC(=O)N(c2cc(Cl)cc(Cl)c2)C1=O` it is “inactive”.
Take `C[C@]12C=CC3=C4CCC(=O)C=C4CC[C@H]3[C@@H]1CC[C@@H]2O`: the Potency result is “inactive”.
Then `NC(=O)CCl`, with “inactive”; and `[O-][Cl+2]([O-])O`, with “inactive”.
For `CCOP(OCC)OCC`, the Potency result is “inactive”.
Consider `CCCCCCCCCCCCCCCC[n+]1ccccc1`, for which the Potency entry is “inactive”.
Consider `O=C(O)C(F)(F)C(F)(F)C(F)(F)C(F)(F)C(F)(F)C(F)(F)C(F)(F)C(F)(F)F`, for which the Potency entry is “inactive”.
In the case of `CC(C)c1ccc(CO)cc1`, the Potency result was “inactive”.
In the case of `COS(=O)(=O)OC`, the Potency result was “inactive”.
Then `CCCCOCCOC(C)=O`, with “inactive”.
`CCN(CC)C(=O)/C(Cl)=C(\C)OP(=O)(OC)OC`: the Potency entry is “inactive”.
`Oc1ccccc1Cl`: the Potency entry was “inactive”.
On to `CCCC(C)(COC(N)=O)COC(=O)NC(C)C` (stereo not given), for which the Potency result is “inactive”.
The entry for `Cc1cc(Cl)ccc1OCC(=O)O` is “inactive”; for `S=c1[nH]c2ccccc2[nH]1` it is “inactive”.
The entry for `Oc1ccc(Cl)cc1Cl` is “inactive”; for `CC(C)CON=O` it is “inactive”; for `CCN(CC)CCN1C(=O)CN=C(c2ccccc2F)c2cc(Cl)ccc21` it is “inactive”.
On to `O=S(=O)(O)C(F)(F)C(F)(F)C(F)(F)C(F)(F)C(F)(F)C(F)(F)F`, for which the Potency entry is “inactive”.
As to `Oc1ccc(Cl)c(Cl)c1`, the Potency result is “inactive”.
For `COCCC#N`, the Potency entry is “inactive”.
Turning to `C=C(C)[C@@H]1CC=C(C=O)CC1`, the Potency entry was “inactive”.
For the compound `COc1ccc(N)cc1`, the Potency result is “inactive”.
`CCOC(=O)CC(SP(=S)(OC)OC)C(=O)OCC` (stereo not given): the Potency result was “inactive”.
For the compound `Cc1ccc(-c2nc3ccc(C)cn3c2CC(=O)N(C)C)cc1`, the Potency result is “inactive”.
For `N#CCCC#N`, the Potency result is “inactive”.
Then `CCC(CC)Nc1c([N+](=O)[O-])cc(C)c(C)c1[N+](=O)[O-]`, with “inactive”.
In the case of `CCCC[n+]1ccc(C)cc1`, the Potency result is “inactive”.
For the compound `Cc1ccccc1[N+](=O)[O-]`, the Potency entry was “inactive”.
As for `CCOP(=S)(OCC)Oc1cnc2ccccc2n1`, the Potency result was “inactive”.
For `N#CSCSC#N`, the Potency entry was “inactive”.
